Among all 290,000 compounds or so, about 27,000 (9.3%) were called active. The sample as a whole holds a higher share of actives than the screen did. Unmarked numbers belong to inactive results. Rule as the data show it: active = inhibition mostly above about 28% (no sharp cut-off); inactive = mostly below about 43%.
Test: A qHTS for Small Molecule Inhibitors of Shiga Toxin; also: 0% is about no effect
Conditions: Vero cells, Shiga toxin protein synthesis inhibition reporter; at 38.7 µM, active compounds read high

In order of rising inhibition:
1. CC(=O)c1ccc(NC(=O)c2ccc(-n3cncn3)c([N+](=O)[O-])c2)cc1  -21.9%
2. COc1ccc(S(=O)(=O)N2CCN(C(=O)N(C)C)C2C)cc1 (centres undefined)  -15.4%
3. COc1ccc(C(=O)NC(=S)N2CCNC(=O)C2CC(=O)OC(C)C)cc1 (centres undefined)  -13.5%
4. CN1CCN(C(=O)c2cnn(-c3ccccc3)c2NC(=O)c2ccc([N+](=O)[O-])cc2)CC1  -12.4%
5. COc1cccc(CNC(=O)CCCC(=O)Nc2cccc([N+](=O)[O-])c2)c1  -12.3%
6. COc1ccc(C2NC(=O)N(C)C(C)=C2[N+](=O)[O-])cc1 (centres undefined)  -11.1%
7. Nc1nonc1-n1nnc(C(=O)N/N=C\c2ccncc2)c1CN1CCCCC1  -10.8%
8. COc1ccc2cc(C(=O)O)n(CC(=O)c3ccccc3)c2c1  -10.5%
9. COc1ccc(Nc2ncnc3ccc(OC)cc23)cc1  -8.31%
10. Cc1cccc(C)c1-n1c(C)cc(/C=C2\C(=O)NN(c3ccccc3)C2=O)c1C  -7.74%
11. COc1ccc(-n2ncc3c2CC(C)(C)CC3NC(=O)CCc2c(C)nn(C)c2C)cc1 (centres undefined)  -7.46%
12. CC1CCN(C(=O)c2ccc3c(c2)NC(=O)CN3)CC1  -6.93%
13. Cc1cnc(C(=O)N2CCCC(N3CCN(c4ccccc4F)CC3)C2)cn1 (centres undefined)  -6.28%
14. COc1cc(CCC(=O)N2CCN(c3ccccc3Cl)CC2)cc(OC)c1OC  -6.24%
15. CC(=O)NC(CC(=O)Nc1nc(-c2ccccc2)c(C(C)=O)s1)c1ccccc1 (centres undefined)  -5.9%
16. Cc1cccc(NC(=O)Nc2nnc(-c3ccccc3)o2)c1  -5.35%
17. COc1ccc(OC)c(CCNC(=O)c2nn(C)c3c2CS(=O)(=O)c2ccccc2-3)c1  -4.81%
18. O=C(CN1CCC(NC(=O)C2CC2)CC1)Nc1ccccc1[N+](=O)[O-]  -3.78%
19. O=C(Nc1nnc(C2=COCCO2)o1)c1ccc([N+](=O)[O-])s1  -3.51%
20. O=C(CN1C2=NCCN2c2ccccc21)c1cccs1  -3.32%
21. Cc1c(C(=O)NCCN(C)C)oc2ccc(S(=O)(=O)N3CCCC3)cc12  -2.78%
22. CC(C)OCCCNC(=O)CNC(=O)c1cccs1  -2.7%
23. Cn1c(=O)oc2cc(S(=O)(=O)NCCC(=O)NCc3ccccc3Cl)ccc21  -2.59%
24. Cc1occc(=O)c1OCc1ccc(F)cc1  -2.22%
25. COc1ccc(CNC(=O)CSc2n[nH]c(N)n2)cc1OC  0.155%
26. COCCCNC(=O)Cc1ccc(-n2c(C)nc3cccnc32)cc1  1.73%
27. COc1cccc(NC(=O)CCc2nnc3ccc(N4CCC(C)CC4)nn23)c1  2.02%
28. CCc1nnc(NC(=O)c2nc3nccc(C)n3n2)s1  2.51%
29. Cc1cccc(C(=O)NNC(=O)c2cccc([N+](=O)[O-])c2)c1  3.18%
30. Cc1cc(C(=O)NC2CCCc3c2cnn3-c2cccc(C)c2C)c(C)o1 (centres undefined)  3.44%
31. O=c1ccc2cc(S(=O)(=O)NCCCc3ccccc3)ccc2[nH]1  3.55%
32. COc1cccc(C(=O)CC(=O)C(=O)Nc2ccc([N+](=O)[O-])cc2C)c1  4.12%
33. COc1ccc(Nc2cc(Sc3ccc(OC)cc3)ncn2)cc1  4.28%
34. Fc1cccc2ncnc(OCc3ccccc3)c12  5.51%
35. COc1ccc(/C=N/Nc2cc(N3CCOCC3)nc(C)n2)c(OC)c1  6.01%
36. CCCCn1c(-c2cccc(C)c2)nc2cc3[nH]c(=O)c(C(C)C)nc3cc21  9.49%
37. CCCCC(=O)Nc1nnc(S(=O)(=O)N(C)Cc2ccco2)s1  10.1%
38. COc1ccccc1-n1c(C)nc2cc(C(=O)NCc3ccc4c(c3)OCO4)ccc21  11.2%
39. O=C(CCC1CCCC1)N=C1SC2CS(=O)(=O)CC2N1Cc1ccccc1 (centres undefined)  14.2%
40. Cn1cc(C(=O)NCc2ccccc2F)cn1  14.6%
41. N#CCC(=O)N/N=C/c1ccc(SCC(=O)Nc2ccccc2)o1  17.4%
42. CC1(C)CC(=O)C/C(=N\NC(=O)c2cccs2)C1  18.8%
43. COc1ccc(C(=O)NCCc2ccc(S(N)(=O)=O)cc2)cc1OC  21%
44. CC(C)c1ccc(N(C(=O)c2ccco2)C(C(=O)NC2CCCC2)c2cccnc2)cc1 (centres undefined)  22.5%
45. O=C(Cc1ccccc1)Nc1cccc(C(=O)N/N=C/c2ccco2)c1  23.9%
46. COC(=O)/C=C\C(=O)Nc1cccc([N+](=O)[O-])c1  26.5%
47. O=C(COc1ccc(Cl)cc1)NCCS(=O)(=O)N1CCN(c2ccc(F)cc2)CC1  29%
48. COc1ccc(Cc2nc3ccc(C(=O)NCC4CCOCC4)cc3o2)cc1OC  37.2%
49. COc1ccccc1CCNC(=O)C1CCN(C(=O)/C=C/c2ccccc2)CC1  39.9%
50. Cc1cc(/C=C2/NC(=O)NC2=O)c(C)n1-c1cccnc1  44.4%
51. COc1ccc(/C=N/NC(=O)c2ccc3c(c2)OCCO3)c(OC)c1  45.8%
52. Cc1cc(CNC(=O)c2cccc([N+](=O)[O-])c2)c2ccccc2n1  54%

In the case of `O=C(CSc1ccc(/C=N/NC(=O)c2cccc(F)c2)o1)Nc1ccccc1`, the inhibition was 44.3% (active).
For `COCCNC(=O)c1ccc2nc(Cc3ccc(OC)c(OC)c3)oc2c1`, the inhibition was 30.7% (active).
For `CSCCNC(=O)c1ccc2nc(Cc3ccccc3F)oc2c1`, the inhibition was 49.7% (active).
In the case of `COc1ccc(Nc2ncnc3sc(C)cc23)cc1`, the inhibition was 56.1% (active).
For `COc1ccc(/C=N/OCc2ccccc2C#N)c(OC)c1`, the inhibition was 70.8% (active).
In the case of `Cc1nc2ccccc2cc1OCc1ccc(F)cc1`, the inhibition was 29.8% (active).
For `Cc1ccccc1-n1c(C)cc(/C=C2\NC(=O)NC2=O)c1C`, the inhibition was 55.3% (active).
For `Cc1ccnc2nc(C(=O)Nc3nnc(-c4ccccc4)o3)nn12`, the inhibition was 71.9% (active).
For `Nc1c(C(=O)c2cccs2)sc2nsc(SCCN3CCCCC3)c12`, the inhibition was 45.8% (active).
For `CC1C/C(=N/NC(=O)c2cccs2)CC(C)(C)C1` (centres undefined), the inhibition was 84.1% (active).
For `COc1cccc(NCCC(=O)c2cccc([N+](=O)[O-])c2)c1`, the inhibition was 67.3% (active).
In the case of `CC(C)(C)SCCNC(=O)c1cccc([N+](=O)[O-])c1`, the inhibition was -40.1% (active).
